This passage reports outcome and AC50 results from PubChem BioAssay (EPA / NIEHS).

As a reminder, the AC50 is the concentration giving half of the maximal activity seen.

For assay [1], the target named is sheep Cyclooxygenase-2 (Cox2), PTGS2 (gene 443460) (UniProt P79208). Nature of the assay: NVS_ENZ_oCOX2: NovaScreen (NVS) Enzymatic Assay for sheep Cyclooxygenase-2 (Cox2) (AID 2283231). Put shortly:
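Enzyme extracted from ovine placenta tested cell-free; activity read colorimetrically by absorbance 0.66 hour after dosing. Primary screen in duplicate at 25 uM; hits rerun as concentration series to 50 uM, loss of signal versus DMSO baseline.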

For assay [2], the target named is rat Monoamine Oxidase, MAO-B, Central (MAOBC), Maob (gene 25750) (UniProt P19643). Nature of the assay: NVS_ENZ_rMAOBC: NovaScreen (NVS) Enzymatic Assay for rat Monoamine Oxidase, MAO-B, Central (MAOBC) (AID 2283238). Summed up: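 Here MAO-B activity in rat brain preparations is quantified radiometrically, counts taken at 1.17 hours. Concentration-response runs reach 50 uM, with plate controls, and values are fitted as loss of signal from the DMSO baseline.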
Sequence of rat Monoamine Oxidase, MAO-B, Central (MAOBC), Maob (gene 25750) (P19643 whole entry, looked up): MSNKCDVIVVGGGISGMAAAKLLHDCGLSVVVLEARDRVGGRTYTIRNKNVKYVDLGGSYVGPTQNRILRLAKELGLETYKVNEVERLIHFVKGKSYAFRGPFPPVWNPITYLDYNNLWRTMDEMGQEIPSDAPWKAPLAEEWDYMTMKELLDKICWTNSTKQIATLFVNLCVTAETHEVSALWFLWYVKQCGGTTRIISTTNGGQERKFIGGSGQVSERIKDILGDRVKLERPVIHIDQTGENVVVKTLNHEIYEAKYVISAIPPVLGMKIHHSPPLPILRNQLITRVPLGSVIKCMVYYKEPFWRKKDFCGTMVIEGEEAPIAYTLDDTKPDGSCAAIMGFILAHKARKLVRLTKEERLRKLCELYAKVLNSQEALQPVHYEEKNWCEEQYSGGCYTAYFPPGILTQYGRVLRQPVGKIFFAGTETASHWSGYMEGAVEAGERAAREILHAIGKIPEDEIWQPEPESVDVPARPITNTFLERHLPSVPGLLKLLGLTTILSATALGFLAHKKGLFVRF

In assay [3] the target is sheep Cyclooxygenase-1 (Cox1), PTGS1 (gene 443551) (UniProt P05979). Nature of the assay: NVS_ENZ_oCOX1: NovaScreen (NVS) Enzymatic Assay for sheep Cyclooxygenase-1 (Cox1) (AID 2283239).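 Note: actives reduce cyclooxygenase activity so potencies are for inhibitors.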 Put shortly:
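Colorimetric enzyme readout using sheep seminal-vesicle cyclooxygenase-1, measured 0.66 h post-dosing. Single-concentration duplicates at 25 uM first, then concentration series for actives, with DMSO as baseline and plate controls.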

The target of assay [4] is rat Catechol-O-Methyl Transferase (COMT), Comt (gene 24267) (UniProt P22734). The assay can be described thus: NVS_ENZ_rCOMT: NovaScreen (NVS) Enzymatic Assay for rat Catechol-O-Methyl Transferase (COMT) (AID 2283235). Put shortly:
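Rat dorsal striatum extract served as COMT source; product quantified by HPLC/spectrophotometry, read at 0 h after dosing. Primary single-concentration screen at 25 uM, followed by concentration series to a 50 uM maximum.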

Assay [5] has as its target human Vascular Endothelial Growth Factor Receptor 1 (VEGFR1), FLT1 (gene 2321) (UniProt P17948). The assay can be described thus: NVS_ENZ_hVEGFR1: NovaScreen (NVS) Enzymatic Assay for human Vascular Endothelial Growth Factor Receptor 1 (VEGFR1) (AID 2283226). Put shortly:
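Kinase activity of recombinant human VEGFR1 was read by fluorescence after electrophoretic separation of product from substrate, 1 h post-dosing; initial duplicate single-point testing at 25 uM, followed by concentration-series follow-up, with DMSO as baseline.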

For assay [6], the target named is human Sirtuin 1 (SIRT1), SIRT1 (gene 23411) (UniProt Q96EB6). The assay can be described thus: NVS_ENZ_hSIRT1: NovaScreen (NVS) Enzymatic Assay for human Sirtuin 1 (SIRT1) (AID 2283219). Put shortly: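 Cell-free recombinant SIRT1 with a fluorescent substrate; substrate and product separated by electrophoretic mobility shift and read by fluorescence intensity, 1 h after dosing. Primary screen at 25 uM in duplicate; hits re-run in concentration-response up to 50 uM, relative to DMSO.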
Sequence of human Sirtuin 1 (SIRT1), SIRT1 (gene 23411) (Q96EB6 whole entry, looked up): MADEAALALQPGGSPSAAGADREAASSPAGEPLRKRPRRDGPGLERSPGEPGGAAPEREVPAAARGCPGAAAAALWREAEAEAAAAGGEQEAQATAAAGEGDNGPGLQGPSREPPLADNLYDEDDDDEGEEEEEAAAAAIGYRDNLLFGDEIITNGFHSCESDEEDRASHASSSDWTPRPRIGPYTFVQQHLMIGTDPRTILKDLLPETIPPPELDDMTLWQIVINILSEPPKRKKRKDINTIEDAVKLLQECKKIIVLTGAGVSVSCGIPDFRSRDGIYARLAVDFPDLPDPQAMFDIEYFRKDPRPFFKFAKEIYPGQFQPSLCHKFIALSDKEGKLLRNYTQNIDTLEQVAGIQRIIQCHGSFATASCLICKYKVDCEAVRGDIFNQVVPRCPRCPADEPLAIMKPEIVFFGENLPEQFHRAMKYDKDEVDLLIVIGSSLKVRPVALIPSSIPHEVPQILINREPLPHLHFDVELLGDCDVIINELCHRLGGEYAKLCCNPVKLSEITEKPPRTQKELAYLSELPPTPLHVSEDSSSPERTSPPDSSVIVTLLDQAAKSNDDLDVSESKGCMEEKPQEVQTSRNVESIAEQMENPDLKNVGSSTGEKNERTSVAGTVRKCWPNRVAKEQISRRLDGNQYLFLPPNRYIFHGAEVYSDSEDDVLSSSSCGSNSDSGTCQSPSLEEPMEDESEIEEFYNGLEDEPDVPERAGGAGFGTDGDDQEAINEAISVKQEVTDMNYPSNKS

In assay [7] the target is rat Adenylate Cyclase, Forskolin Stimulated, Adcy5 (gene 64532) (UniProt Q04400). The assay can be described thus: NVS_ENZ_rACFSKBinding: NovaScreen (NVS) Enzymatic Assay for rat Adenylate Cyclase, Forskolin Stimulated (AID 2283232). Put shortly: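 Chemicals were first tested at 25 uM in duplicate, then hits run as concentration series with top concentration 50 uM. Enzyme source was rat forebrain membranes; radiometric filter read-out after 1 h, referenced to DMSO.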
Sequence of rat Adenylate Cyclase, Forskolin Stimulated, Adcy5 (gene 64532) (Q04400 whole entry, looked up): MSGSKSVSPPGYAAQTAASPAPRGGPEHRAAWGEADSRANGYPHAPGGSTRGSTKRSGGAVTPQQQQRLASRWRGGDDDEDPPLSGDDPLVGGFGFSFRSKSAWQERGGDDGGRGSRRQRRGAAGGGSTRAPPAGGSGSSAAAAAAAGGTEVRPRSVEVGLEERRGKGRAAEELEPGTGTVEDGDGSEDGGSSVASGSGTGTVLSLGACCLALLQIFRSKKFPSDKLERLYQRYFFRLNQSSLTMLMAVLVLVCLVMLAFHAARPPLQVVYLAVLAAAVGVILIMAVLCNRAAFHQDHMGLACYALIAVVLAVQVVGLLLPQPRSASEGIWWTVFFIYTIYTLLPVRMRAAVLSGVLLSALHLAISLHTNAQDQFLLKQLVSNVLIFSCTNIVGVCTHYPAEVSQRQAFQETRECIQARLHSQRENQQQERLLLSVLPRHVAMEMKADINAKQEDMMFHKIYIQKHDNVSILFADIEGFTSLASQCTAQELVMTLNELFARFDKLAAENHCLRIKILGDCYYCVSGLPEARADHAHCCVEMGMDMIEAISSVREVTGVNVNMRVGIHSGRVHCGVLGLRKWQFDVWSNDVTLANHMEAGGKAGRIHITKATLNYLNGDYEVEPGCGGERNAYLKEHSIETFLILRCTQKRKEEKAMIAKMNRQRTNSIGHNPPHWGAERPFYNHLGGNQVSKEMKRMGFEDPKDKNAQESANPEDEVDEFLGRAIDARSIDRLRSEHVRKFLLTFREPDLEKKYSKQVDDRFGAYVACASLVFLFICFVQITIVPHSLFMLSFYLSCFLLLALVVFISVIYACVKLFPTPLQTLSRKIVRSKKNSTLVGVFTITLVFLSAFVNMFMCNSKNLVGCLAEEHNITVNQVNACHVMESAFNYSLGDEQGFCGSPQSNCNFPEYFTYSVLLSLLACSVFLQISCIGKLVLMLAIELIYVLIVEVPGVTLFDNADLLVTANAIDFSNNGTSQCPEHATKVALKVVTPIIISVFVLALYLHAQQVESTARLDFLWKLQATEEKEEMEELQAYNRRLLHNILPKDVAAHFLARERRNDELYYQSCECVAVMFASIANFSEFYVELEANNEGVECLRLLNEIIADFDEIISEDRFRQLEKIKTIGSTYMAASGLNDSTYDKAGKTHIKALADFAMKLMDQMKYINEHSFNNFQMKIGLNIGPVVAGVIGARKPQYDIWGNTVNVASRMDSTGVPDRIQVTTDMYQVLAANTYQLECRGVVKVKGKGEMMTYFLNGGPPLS

Assay [8] has as its target rat Acetylcholinesterase (AChE), Ache (gene 83817) (UniProt P37136). The assay can be described thus: NVS_ENZ_rAChE: NovaScreen (NVS) Enzymatic Assay for rat Acetylcholinesterase (AChE) (AID 2283233). Put shortly:
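Compounds first screened at 25 uM in duplicate, then those passing threshold tested in concentration series up to 50 uM, against AChE from rat brain membranes. Enzyme activity read by absorbance at 0.33 h; inhibition scored versus DMSO.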

For assay [9], the target named is human Sirtuin 2 (SIRT2), SIRT2 (gene 22933) (UniProt Q8IXJ6). The assay can be described thus: NVS_ENZ_hSIRT2: NovaScreen (NVS) Enzymatic Assay for human Sirtuin 2 (SIRT2) (AID 2283217). Summed up: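 Single-point duplicate screen at 25 uM, then concentration-response (max 50 uM) for chemicals passing threshold. Enzyme activity of recombinant human SIRT2 measured after 1 hr by fluorescence with mobility-shift separation of product; DMSO baseline.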
Sequence of human Sirtuin 2 (SIRT2), SIRT2 (gene 22933) (Q8IXJ6 whole entry, looked up): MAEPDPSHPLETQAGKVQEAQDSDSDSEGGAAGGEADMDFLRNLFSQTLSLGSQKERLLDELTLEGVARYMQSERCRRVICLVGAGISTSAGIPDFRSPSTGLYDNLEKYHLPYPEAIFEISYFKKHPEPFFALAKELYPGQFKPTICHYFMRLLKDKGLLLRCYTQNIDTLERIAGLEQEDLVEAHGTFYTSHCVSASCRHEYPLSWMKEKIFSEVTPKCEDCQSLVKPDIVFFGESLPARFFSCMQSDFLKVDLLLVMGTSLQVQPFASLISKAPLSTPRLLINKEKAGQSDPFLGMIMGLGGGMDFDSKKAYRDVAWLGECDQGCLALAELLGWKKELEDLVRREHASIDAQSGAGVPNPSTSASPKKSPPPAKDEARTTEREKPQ

For assay [10], the target named is human Sirtuin 3 (SIRT3), SIRT3 (gene 23410) (UniProt Q9NTG7). Nature of the assay: NVS_ENZ_hSIRT3: NovaScreen (NVS) Enzymatic Assay for human Sirtuin 3 (SIRT3) (AID 2283222). Put shortly:
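Cell-free enzyme assay with recombinant protein and fluorescent substrate, product separated by electrophoretic mobility shift; read 1 hour after dosing. Screened in duplicate at 25 uM, then singleton concentration-response up to 50 uM; loss of signal versus DMSO.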

The target of assay [11] is human Tropomyosin Receptor Kinase A (TRKA), NTRK1 (gene 4914) (UniProt P04629). Nature of the assay: NVS_ENZ_hTrkA: NovaScreen (NVS) Enzymatic Assay for human Tropomyosin Receptor Kinase A (TRKA) (AID 2283224). Summed up: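 Compounds were screened at 25 uM in duplicate, then concentration series to a 50 uM top for those meeting threshold (e.g. 30% inhibition). Enzyme was recombinant human TrkA, incubated 1 h. Product formation was quantified by fluorescence after mobility-shift separation.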

Assay [12] deals with human Vascular Endothelial Growth Factor Receptor 2 (VEGFR2), KDR (gene 3791) (UniProt P35968). Nature of the assay: NVS_ENZ_hVEGFR2: NovaScreen (NVS) Enzymatic Assay for human Vascular Endothelial Growth Factor Receptor 2 (VEGFR2) (AID 2283230). Put shortly: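 Cell-free recombinant VEGFR2 kinase, fluorescent substrate with electrophoretic mobility-shift separation; read 1 h after dosing. Screened at 25 uM in duplicate, hits to concentration-response up to 50 uM; loss-of-signal versus DMSO.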

Assay [13] deals with rat Monoamine Oxidase, MAO-A, Peripheral (MAOAP), gene 29253. The assay can be described thus: NVS_ENZ_rMAOAP: NovaScreen (NVS) Enzymatic Assay for rat Monoamine Oxidase, MAO-A, Peripheral (MAOAP) (AID 2283237). Summed up:
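Scintillation counting tracked MAO-A activity in a cell-free rat liver mitochondrial membrane prep, read 1.17 hours after compound addition. Single-point duplicate testing at 25 uM preceded concentration-response follow-up; activity was fitted relative to DMSO.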

The target of assay [14] is bovine Dopamine Receptor (DR), Non-selective Binding, DRD1 (gene 281125) (UniProt Q95136). Nature of the assay: NVS_GPCR_bDR_NonSelective: NovaScreen (NVS) G Protein-Coupled Receptor Assay for bovine Dopamine Receptor (DR), Non-selective Binding (AID 2283241). Put shortly:
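Filter-based radioligand binding with bovine striatal membrane, incubated 1 h; DMSO as negative baseline. Initial duplicate single-point test at 25 uM preceded concentration series for actives.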

The target in assay [15] is human SRC Proto-Oncogene, Non-receptor Tyrosine Kinase (SRC), SRC (gene 6714) (UniProt P12931). The assay can be described thus: NVS_ENZ_hSRC: NovaScreen (NVS) Enzymatic Assay for human SRC Proto-Oncogene, Non-receptor Tyrosine Kinase (SRC) (AID 2283223). Summed up: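 Compounds passing 30% inhibition at 25 uM (duplicate) were titrated to a top concentration of 50 uM. Enzyme activity read by fluorescence with mobility-shift substrate/product separation after 1 h; DMSO baseline.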

Assay [16] deals with human Tyrosine Protein Kinase Receptor Tie-2 (Tie2), TEK (gene 7010) (UniProt Q02763). The assay can be described thus: NVS_ENZ_hTie2: NovaScreen (NVS) Enzymatic Assay for human Tyrosine Protein Kinase Receptor Tie-2 (Tie2) (AID 2283225). Summed up: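 Substrate and product were separated by mobility shift and detected by fluorescence after a 1-hour reaction with recombinant Tie2. Chemicals passing a 25 uM single-point screen were titrated to a maximum of 50 uM. Results were normalized to DMSO baseline.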

Assay [17] has as its target rabbit Imidazoline 2 Central (I2C), CKB (gene 100009085) (UniProt P00567). The assay can be described thus: NVS_ENZ_rabI2C: NovaScreen (NVS) Enzymatic Assay for rabbit Imidazoline 2 Central (I2C) (AID 2283228). Put shortly: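 Rabbit brain membranes, cell-free; readout by filter-based scintillation counting 1.5 hours after dosing, loss of signal vs DMSO. Initial duplicate test at 25 uM, then concentration-response with 50 uM top concentration.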

The target in assay [18] is rat Constitutive Nitric Oxide Synthase (CNOS), Nos1 (gene 24598) (UniProt P29476). The assay can be described thus: NVS_ENZ_rCNOS: NovaScreen (NVS) Enzymatic Assay for rat Constitutive Nitric Oxide Synthase (CNOS) (AID 2283236). Put shortly:
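Single 25 uM duplicate screen, then concentration series to 50 uM for chemicals meeting threshold. Rat brain membrane-derived CNOS activity detected radiometrically by filtration and scintillation counting, 1 h after compound addition; DMSO as baseline.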

Where “and” joins values, the source holds several entries; their conditions need not be identical. Equal values may be shown once. Results filed as inconclusive are left out. Calls of active or inactive are those of the source. Rule for the calls: active = hit-call score of the fitted dose curve at least 0.9, where 1 is the maximum; inconclusive = response in the unintended direction; inactive = score below 0.9.

Sequence of rat Acetylcholinesterase (AChE), Ache (gene 83817) (P37136 whole entry, looked up): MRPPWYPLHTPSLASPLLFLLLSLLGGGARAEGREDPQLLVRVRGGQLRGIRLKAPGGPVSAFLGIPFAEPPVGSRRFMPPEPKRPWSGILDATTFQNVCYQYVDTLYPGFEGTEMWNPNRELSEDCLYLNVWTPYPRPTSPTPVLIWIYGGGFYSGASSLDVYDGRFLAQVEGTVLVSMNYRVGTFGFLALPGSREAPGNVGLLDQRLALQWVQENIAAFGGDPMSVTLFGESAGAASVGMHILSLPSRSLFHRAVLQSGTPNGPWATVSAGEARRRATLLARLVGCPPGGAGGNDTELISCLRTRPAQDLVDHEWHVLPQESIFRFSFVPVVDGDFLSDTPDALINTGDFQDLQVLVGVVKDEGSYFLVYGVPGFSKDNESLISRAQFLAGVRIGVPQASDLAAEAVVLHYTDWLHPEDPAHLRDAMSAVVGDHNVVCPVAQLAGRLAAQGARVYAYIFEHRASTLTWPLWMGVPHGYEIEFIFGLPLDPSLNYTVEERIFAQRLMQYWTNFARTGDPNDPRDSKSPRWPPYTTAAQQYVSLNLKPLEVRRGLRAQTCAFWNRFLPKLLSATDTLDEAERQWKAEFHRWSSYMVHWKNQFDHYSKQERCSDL
Sequence of sheep Cyclooxygenase-1 (Cox1), PTGS1 (gene 443551) (P05979 whole entry, looked up): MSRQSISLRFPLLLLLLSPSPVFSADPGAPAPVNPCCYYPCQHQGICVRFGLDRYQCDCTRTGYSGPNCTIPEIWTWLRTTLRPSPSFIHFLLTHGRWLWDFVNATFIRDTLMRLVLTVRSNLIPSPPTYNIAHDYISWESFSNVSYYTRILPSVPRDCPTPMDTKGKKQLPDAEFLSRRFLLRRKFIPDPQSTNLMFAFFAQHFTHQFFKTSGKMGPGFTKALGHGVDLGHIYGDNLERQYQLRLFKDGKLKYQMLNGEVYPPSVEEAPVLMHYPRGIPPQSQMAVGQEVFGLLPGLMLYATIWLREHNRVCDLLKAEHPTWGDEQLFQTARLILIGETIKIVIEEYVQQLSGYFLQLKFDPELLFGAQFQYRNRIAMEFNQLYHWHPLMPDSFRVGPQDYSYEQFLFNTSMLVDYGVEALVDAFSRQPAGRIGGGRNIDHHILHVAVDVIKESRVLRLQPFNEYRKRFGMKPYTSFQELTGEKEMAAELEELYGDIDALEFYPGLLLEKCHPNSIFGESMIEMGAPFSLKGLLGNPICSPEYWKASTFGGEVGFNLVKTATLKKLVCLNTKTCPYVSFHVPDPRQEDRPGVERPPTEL
Sequence of rat Catechol-O-Methyl Transferase (COMT), Comt (gene 24267) (P22734 whole entry, looked up): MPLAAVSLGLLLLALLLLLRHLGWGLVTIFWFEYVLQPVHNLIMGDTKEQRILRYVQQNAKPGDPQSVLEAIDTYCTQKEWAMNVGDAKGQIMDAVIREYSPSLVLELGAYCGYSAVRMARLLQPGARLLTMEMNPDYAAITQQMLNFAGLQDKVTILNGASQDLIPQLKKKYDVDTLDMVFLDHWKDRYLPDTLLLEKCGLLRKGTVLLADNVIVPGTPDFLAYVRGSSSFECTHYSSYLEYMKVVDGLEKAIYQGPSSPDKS
Sequence of human Sirtuin 3 (SIRT3), SIRT3 (gene 23410) (Q9NTG7 whole entry, looked up): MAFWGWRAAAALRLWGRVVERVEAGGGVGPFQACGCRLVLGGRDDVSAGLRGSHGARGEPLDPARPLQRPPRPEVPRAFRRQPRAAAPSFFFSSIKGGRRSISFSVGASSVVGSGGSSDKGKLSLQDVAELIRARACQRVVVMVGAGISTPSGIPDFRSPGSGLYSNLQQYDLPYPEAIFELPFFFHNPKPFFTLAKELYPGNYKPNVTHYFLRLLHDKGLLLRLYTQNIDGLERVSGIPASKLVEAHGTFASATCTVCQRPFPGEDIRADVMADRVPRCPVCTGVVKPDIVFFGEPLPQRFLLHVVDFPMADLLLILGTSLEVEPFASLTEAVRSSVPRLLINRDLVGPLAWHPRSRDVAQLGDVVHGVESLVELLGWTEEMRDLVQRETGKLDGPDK

Turning to `CON(C)C(=O)Nc1ccc(Cl)c(Cl)c1`, the compound was classed as inactive in assay [1] and in [3]. Further, the AC50 in assay [2] is 16.1 µM (active) [middle of 4 runs].
Turning to `C=CC1(C)OC(=O)N(c2cc(Cl)cc(Cl)c2)C1=O` (stereo not given), the half-maximal activity concentration (AC50) in assay [1] was 5.97 µM (active). Besides, the call in assay [2] and in assay [3] was inactive.
Consider `CCOC(=O)CC(SP(=S)(OC)OC)C(=O)OCC` (stereo not given), for which the compound was called inactive in assay [4] and in assay [2].
As to `COc1cnc(OC)n2nc(NS(=O)(=O)c3c(OCC(F)F)cccc3C(F)(F)F)nc12`, the result in assay [5] was inactive.
For `CS/C(C)=N/OC(=O)N(C)SN(C)C(=O)O/N=C(\C)SC`, the concentration at half-maximal activity (AC50) in [6] is 6.69 µM (active); in assay [7] it was 6.77 µM (active); in assay [8], 2 µM (active).
For `CO/C=C(/C(=O)OC)c1ccccc1Oc1cc(Oc2ccccc2C#N)ncn1`, the call in assay [9], in assay [10], in assay [11], in [12] and in assay [3] was inactive.
For `COc1ccc(C(c2ccc(OC)cc2)C(Cl)(Cl)Cl)cc1`, in assay [2], the concentration at half-maximal activity (AC50) is 25 µM (active).
Consider `CCCCNC(=O)OCC#CI`, for which the result in assay [9], in assay [10], in assay [2] and in assay [14] was inactive. The AC50 in [6] is 11.9 µM (active) and 10.7 µM (active); in [7] it was 18.1 µM (active) and 19.4 µM (active); in [13], 36.8 µM (active) and 25 µM (active).
Take `COP(=S)(OC)Oc1nc(Cl)c(Cl)cc1Cl`: the call in assay [8] and in assay [4] was inactive.
Take `CNC(=S)S`: the outcome in assay [15], in assay [16], in assay [17] and in [7] was inactive.
Regarding `COC(=O)C=C(C)OP(=O)(OC)OC`, the half-maximal activity concentration (AC50) in assay [8] was 1.52 µM (active).
Take `CCCCNC(=O)n1c(NC(=O)OC)nc2ccccc21`: in [17], the concentration at half-maximal activity (AC50) is 14.2 µM (active). Further, the compound was classed as inactive in assay [7].
On to `CCCCC(CC)COC(=O)c1ccccc1C(=O)OCC(CC)CCCC` (stereo not given), for which the result in assay [18] was inactive.
Consider `COC(=O)C(C)Oc1ccc(Oc2ccc(Cl)cc2Cl)cc1` (stereo not given), for which the compound was classed as inactive in assay [16].
Regarding `CC(C)Oc1cc(-n2nc(C(C)(C)C)oc2=O)c(Cl)cc1Cl`, the result in assay [7] was inactive.
Take `COc1nc(NC(C)C)nc(NC(C)C)n1`: in [2], the AC50 was 1.29 µM (active).
With `Fc1ccc(Oc2ccnc3cc(Cl)cc(Cl)c23)cc1`, the call in assay [9] was inactive.
With `Oc1ccccc1-c1ccccc1`, in assay [3], the concentration at half-maximal activity (AC50) was 8.97 µM (active).
